In PubChem BioAssay (EPA / NIEHS):
Results filed as inconclusive are left out. Activity calls are given as the source filed them. Rule for the calls: active = hit-call score of the fitted dose curve at least 0.9, where 1 is the maximum; inconclusive = response in the unintended direction; inactive = score below 0.9.

Experiment: TOX21_p53_BLA_p3_viability: Viability Assessment in the Tox21 HCT-116 p53 Agonism Beta-lactamase Assay, Phase 3 (AID 2283593);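 note: cells exposed to compound for 16 h before reading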
Summary of the method: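 Cellular ATP was quantified by CellTiter-Glo luminescence, read after 30 min at room temperature. Beforehand, HCT116 cells (4000/well) received compound 5 h post-seeding, 217-fold diluted from DMSO, then incubated 16 h at 37C.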

Compound	outcome
CCOC(=O)c1ncn2c1CN(C)C(=O)c1cc(F)ccc1-2	inactive
CC1(C)CCC(NC(=O)[C@@H](N)CCC(=O)O)CC1	inactive
c1ccc2cc3c4ccccc4c4ccccc4c3cc2c1	inactive
OCC(CO)N[C@H]1C[C@](O)(CO)[C@@H](O)[C@H](O)[C@H]1O	inactive
CN(C)CCCNCCC#N	inactive
CCCCCCCCCCCCOC(=O)c1ccc(O)cc1	inactive
NC(=O)c1ccccc1N	inactive
O=C1c2ccccc2S(=O)(=O)N1CCCCN1CCN(c2ncccn2)CC1	inactive
C/C(=N\O)c1ccc(OCC(=O)N2CCCCC2)cc1	inactive
COc1ccccc1N1CCN(CCCCNC(=O)c2ccc(-c3ccc(C(C)=O)cc3)cc2)CC1	inactive
CCC(=O)O[C@]1(C(=O)CCl)[C@@H](C)C[C@H]2[C@@H]3CCC4=CC(=O)C=C[C@]4(C)[C@@]3(F)[C@@H](O)C[C@@]21C	inactive
COc1cc(-c2ccc(=O)[nH]n2)ccc1OC(F)F	inactive
O=C(OC(=O)c1ccccc1)c1ccccc1	inactive
C1C[C@@H]2[C@H]3CC[C@H](C3)[C@@H]2C1	inactive
Cl[Si](Cl)(c1ccccc1)c1ccccc1	inactive
O=C(OC1C[C@H]2CC[C@@H](C1)[N+]21CCCC1)C(O)(c1ccccc1)c1ccccc1 (some centres not stated)	inactive

Compound	outcome
CCC(N)(CO)CO	inactive
COC(=O)CC#N	inactive
C=CC1=C(C(=O)O)N2C(=O)[C@@H](NC(=O)C(=NOCC(=O)O)c3csc(N)n3)[C@H]2SC1	inactive
COc1ccc(C2C(=O)c3ccccc3C2=O)cc1	inactive
C=CCCC=C	inactive
Cc1cc(O)cc2c1O[C@](C)(CCC[C@H](C)CCC[C@H](C)CCCC(C)C)CC2	inactive
C[C@]12CC[C@@H]3c4ccc(OS(=O)(=O)O)cc4CC[C@H]3[C@@H]1CCC2=O	inactive
CC(=O)Nc1ccc(N)cc1	inactive
O=C1c2ccccc2C(=O)C1c1ccc(Br)cc1	inactive
C[N+](C)(C)CC(O)CC(=O)[O-] (configuration not stated)	inactive
CCCCCCCCCCCCCCCCCCOP(=O)([O-])OC1CC[N+](C)(C)CC1	inactive
CN1C(=O)CC(C)(c2ccccc2)C1=O (configuration not stated)	inactive
Nc1ccc2cc(S(=O)(=O)O)cc(O)c2c1	inactive
CC(=O)OCC(=O)[C@@]12OC3(CCCC3)O[C@@H]1C[C@H]1[C@@H]3CCC4=CC(=O)C=C[C@]4(C)[C@@]3(F)[C@@H](O)C[C@@]12C	inactive
O=C(O)[C@H](O)[C@@H](O)[C@H](O[C@@H]1O[C@H](CO)[C@H](O)[C@H](O)[C@H]1O)[C@H](O)CO	inactive
N=C(N)c1ccc2cc(OC(=O)c3ccc(N=C(N)N)cc3)ccc2c1	inactive
